Laboratory results published in PubChem BioAssay (NCATS).
Inconclusive results are not listed. Entries that show only a call come without a potency. Unmarked numbers belong to inactive results. Activity calls are given as the source filed them. Calls follow the shape of the dose curve; as a rule, active = well fitted curve in the direction sought with a large enough effect; inconclusive = small, poorly fitted or top-dose-only effect, or another doubt; inactive = no such curve, though single readings can be large; an effect the other way counts as inactive or inconclusive.

Assays:
[1] = molecular target: Aldehyde dehydrogenase, mitochondrial (Homo sapiens) (UniProt P05091); experiment: qHTS for Inhibitors of the Aldehyde Dehydrogenase Family (ALDH2) Primary screen (AID 2061308); conditions: ALDH2 enzyme inhibition qHTS, 1536-well; series mostly up to 56 µM; also: nearly all actives have a fitted effect of over 55% in size
[2] = molecular target: Retinaldehyde dehydrogenase 3 (Homo sapiens) (UniProt P47895); experiment: qHTS for Inhibitors of the Aldehyde Dehydrogenase Family (ALDH1A3) Primary screen (AID 2061315); conditions: ALDH inhibition qHTS; series mostly up to 56 µM
[3] = BET inhibitor-based combinations targeting novel dependencies in MECOM-rearranged (r) AML: SET-2 cell line (AID 2202231); conditions: SET-2 AML cells viability, CellTiter-Glo luminescence, 48 h; viability: stronger effect = lower value, concentration not given here; also: nearly all actives have a fitted effect of over 35% in size; also: potency is read from the fitted curve at half-maximal effect
How it was run: (§1)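 Here, 11-point titrations of each agent were applied to 500 seeded cells and incubated 48 hr; CellTiter-Glo signal, scaled against DMSO and empty wells, was integrated as AUC, then Z-scored within the individual line.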

[4] = BET inhibitor-based combinations targeting novel dependencies in MECOM-rearranged (r) AML: MV-4-11 cell line (AID 2202233); conditions: MV-4-11 AML viability, CellTiter-Glo luminescence, 48 h; series mostly up to 46 µM; also: nearly all actives have a fitted effect of over 45% in size; also: potency is read from the fitted curve at half-maximal effect
How it was run: (§2)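 Normalized to DMSO and empty-well controls, the luminescence data from CellTiter-Glo after 48 hr drug exposure were fitted across 11 concentrations. Reported metrics are area under the dose-response curve and its Z-transformed form.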

[5] = BET inhibitor-based combinations targeting novel dependencies in MECOM-rearranged (r) AML: HNT-34 cell line (AID 2202234); conditions: HNT-34 AML viability, CellTiter-Glo luminescence, 48 h; series mostly up to 46 µM; also: nearly all actives have a fitted effect of over 35% in size; also: potency is read from the fitted curve at half-maximal effect
How it was run: as §2

[6] = BET inhibitor-based combinations targeting novel dependencies in MECOM-rearranged (r) AML: AML-191 cell line (AID 2202236; also: nearly all actives have a fitted effect of over 35% in size; also: potency is read from the fitted curve at half-maximal effect); conditions: AML-191 viability, CellTiter-Glo luminescence, 48 h; series mostly up to 46 µM
How it was run: as §1

[7] = BET inhibitor-based combinations targeting novel dependencies in MECOM-rearranged (r) AML: AML-194 cell line (AID 2202237; also: nearly all actives have a fitted effect of over 40% in size; also: potency is read from the fitted curve at half-maximal effect); conditions: AML-194 (MECOM-r AML) viability, CellTiter-Glo, 48 h; series mostly up to 46 µM
How it was run: as §1

[8] = BET inhibitor-based combinations targeting novel dependencies in MECOM-rearranged (r) AML: OCI-AML3 cell line (AID 2202232); conditions: CellTiter-Glo luminescence, 48 h; Potency: OCI-AML3 viability; series mostly up to 46 µM; also: nearly all actives have a fitted effect of over 35% in size; also: potency is read from the fitted curve at half-maximal effect
How it was run: as §1

[9] = BET inhibitor-based combinations targeting novel dependencies in MECOM-rearranged (r) AML: UCSD-AML1 cell line (AID 2202235); conditions: UCSD-AML1 AML cells viability, CellTiter-Glo, 48 h; series mostly up to 46 µM; also: nearly all actives have a fitted effect of over 40% in size; also: potency is read from the fitted curve at half-maximal effect
How it was run: as §2

SMILES | Potency [1] | Potency [2] | Potency [3] | Potency [4] | Potency [5] | Potency [6] | Potency [7] | Potency [8] | Potency [9] | viability [3]
CN1CCN(c2cccc(Nc3nc4c(-c5ccc(S(C)(=O)=O)cc5)cccn4n3)c2)CC1 | inactive | inactive | 4.17 µM (active) | 0.662 µM (active) | 2.35 µM (active) | 5.9 µM (active) | 13.2 µM (active) | – | – | –
C[C@@H]1CCNC(=O)c2cc3ccc(C(=O)Nc4nc5ccccc5n4CCCN(C)C)cc3n21 | inactive | inactive | – | 0.59 µM (active) | 16.6 µM (active) | – | – | 6.61 µM (active) | – | –
C[C@@H](Nc1ncnc2[nH]c(-c3ccc(O)cc3)cc12)c1ccccc1 | inactive | inactive | 5.25 µM (active) | 14.8 µM (active) | 14.8 µM (active) | – | – | – | – | –
COCCNCc1ccc(-c2cc3nccc(Oc4ccc(NC(=S)NC(=O)Cc5ccc(F)cc5)cc4F)c3s2)nc1 | inactive | inactive | 4.68 µM (active) | 0.132 µM (active) | – | 2.35 µM (active) | – | 2.63 µM (active) | 2.95 µM (active) | –
O=C(NCc1ccccc1)c1csc(Nc2ccncn2)n1 | inactive | inactive | – | 9.34 µM (active) | 10.5 µM (active) | 18.6 µM (active) | 18.6 µM (active) | 10.5 µM (active) | 18.6 µM (active) | –
Clc1cccc(-c2ccc(-c3nnc(CCCc4ccc5cccnc5n4)o3)cc2)c1 | inactive | inactive | – | inactive | – | inactive | inactive | inactive | inactive | 119%
CCN1CCN(Cc2ccc(NC(=O)c3ccc(C)c(/C=C/c4cnc5[nH]ccc5c4OC)c3)cc2C(F)(F)F)CC1 | inactive | inactive | 5.9 µM (active) | 0.186 µM (active) | 0.209 µM (active) | – | – | – | 2.95 µM (active) | –
COc1cc2nc(-c3ccc(N4CCN(C)CC4)cc3)nc(NCCN3CCOCC3)c2cc1OC | inactive | inactive | 5.9 µM (active) | 2.35 µM (active) | 10.5 µM (active) | 9.34 µM (active) | 13.2 µM (active) | – | 4.68 µM (active) | –
COCCNCCCn1c(C(=O)CF)c(-c2ccc(C)cc2)c2c(N)ncnc21 | inactive | inactive | – | 3.32 µM (active) | – | – | inactive | 0.059 µM (active) | inactive | 101%
Cc1[nH]c(/C=C2\C(=O)Nc3ccc(F)cc32)c(C)c1C(=O)NC[C@H](O)CN1CCOCC1 | inactive | inactive | – | 0.0742 µM (active) | – | 4.17 µM (active) | 10.5 µM (active) | 5.25 µM (active) | 10.5 µM (active) | –
Cc1onc(-c2ccc(F)cc2)c1COc1ccc(C(=O)N2CCS(=O)(=O)CC2)cn1 | inactive | inactive | – | – | inactive | inactive | – | inactive | inactive | 112%
Cc1c(F)ccc(C(=O)Nc2cc([N+](=O)[O-])ccc2N2CCN(C)CC2)c1Cl | inactive | inactive | – | 3.32 µM (active) | inactive | inactive | inactive | – | inactive | 110%
COc1cc2ncnc(Nc3ccc(O)c(Br)c3)c2cc1OC | inactive | inactive | – | 1.48 µM (active) | – | – | – | – | – | –
CC(C)c1c(-c2ccccc2)nc2c(C#N)c[nH]n2c1=O | inactive | inactive | – | inactive | inactive | inactive | inactive | – | – | 118%
C[C@@H]1CCN(C(=O)CC#N)C[C@@H]1N(C)c1ncnc2[nH]ccc12 | inactive | inactive | 1.48 µM (active) | – | – | – | – | – | 0.059 µM (active) | –
O=C(O)c1ccc(CN2CCC(CN[C@@H]3C[C@H]3c3ccccc3)CC2)cc1 | inactive | inactive | 0.186 µM (active) | – | inactive | inactive | – | – | 0.209 µM (active) | –
CNCc1ccc(-c2cc(-c3nc(-c4ccc(S(=O)(=O)C(C)C)cc4)cnc3N)on2)cc1 | inactive | inactive | – | – | – | – | – | inactive | 0.742 µM (active) | –
O=C1NC(=O)/C(=C/c2cccc(C(F)(F)F)c2)S1 | inactive | inactive | – | – | – | inactive | inactive | inactive | – | –
CCC(=O)Nc1cccc(Oc2nc(Nc3ccc(N4CCN(C)CC4)cc3OC)ncc2Cl)c1 | inactive | inactive | – | 7.42 µM (active) | 11.8 µM (active) | 18.6 µM (active) | 23.5 µM (active) | 14.8 µM (active) | inactive | –
COc1cc2c(cc1OC(C)C)[C@H](c1ccc(Cl)cc1)N(c1ccc(N(C)CC3CCC(N4CCN(C)C(=O)C4)CC3)cc1)C(=O)C2 (some centres not stated) | inactive | inactive | – | 2.35 µM (active) | 3.72 µM (active) | 5.9 µM (active) | – | 11.8 µM (active) | 4.68 µM (active) | –
